Measurements as given in PubChem BioAssay (Tox21).
Results filed as inconclusive are left out. The source made the active and inactive calls. Unless noted, calls come from the whole dose curve; as a rule, active = well fitted curve in the direction sought with a large enough effect in the repeat runs; inconclusive = weak or mixed curves; inactive = no such curve, though single readings can be large; an effect the other way counts as inactive or inconclusive.

Tests used:
[1] = qHTS assay to identify small molecule agonists of the estrogen receptor alpha (ER-alpha) signaling pathway in the presence of an antagonist - cell viability counter screen (AID 1259386);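 note: series mostly up to about 92 µM; cells exposed to compounds for 22 h at 37 °C before the viability read; nearly all actives have a fitted effect of over 30% in size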
Method in brief: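 Viability counter screen using VM7Luc4E2 (full-length ER-alpha, four ERE-luciferase). The cells were treated with compounds alongside ICI-182,780 10.0nM for 22hr, and live-cell protease fluorescence was quantified with CellTiter-Fluor.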

[2] = target: Progesterone receptor (Homo sapiens) (UniProt P06401); test: qHTS assay to identify small molecule agonists of the progesterone receptor (PR) signaling pathway (AID 1346784; calls by dose curve; note: nearly all actives have a fitted effect of over 30% in size)
Method in brief: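 Using charcoal-stripped serum (2%) to limit endogenous steroids, PR-UAS-bla HEK 293T cells received compounds for 16 hr at 37C after 6 hr plating; beta-lactamase FRET fluorescence was recorded following 2 hr substrate loading at room temperature.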

[3] = target: Progesterone receptor (Homo sapiens) (UniProt P06401); test: qHTS assay to identify small molecule antagonists of the progesterone receptor (PR) signaling pathway (AID 1346795; active = well fitted inhibition curve with a large enough effect in the signal ratio in the repeat runs, not every such curve was filed as active; the % refers to the signal ratio)
Method in brief: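 Inhibition of R5020-induced (1 nM final) beta-lactamase reporter signal in PR-UAS-bla HEK293T cells was scored by FRET fluorescence after overnight (16 hr) compound treatment.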

[4] = qHTS assay to identify small molecule antagonists of the progesterone receptor (PR) signaling pathway - cell viability counter screen (AID 1346798); note: series mostly up to about 92 µM; nearly all actives have a fitted effect of over 50% in size
Method in brief: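 ATP content as viability readout: CellTiter-Glo luminescence, 30 min room temperature, in PR-UAS-bla HEK293T cells after 16 hr compound/R5020 treatment at 37C and 5% CO2.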

[5] = qHTS assay to identify small molecule agonists of the progesterone receptor (PR) signaling pathway - cell viability counter screen (AID 1346799; calls by dose curve; note: nearly all actives have a fitted effect of over 45% in size)
Method in brief: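 Cytotoxicity in PR-bla HEK293T cells: 16 h compound, 37C; CellTiter-Glo added post-FRET read; luminescence after 30 min RT.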

[6] = qHTS assay to identify small molecule antagonists of the TGF-beta/Smad signaling pathway - cell viability counter screen (AID 1346824); note: nearly all actives have a fitted effect of over 50% in size
Method in brief: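 SBE-bla HEK 293T cells, incubated overnight, then compound plus 0.25 ng/mL TGF-beta1 (stock added) for 5 hr at 37 C. Viability was read in the same wells by CellTiter-Glo luminescence after 30 min at room temperature.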

[7] = qHTS assay to identify small molecule agonists of the TGF-beta/Smad signaling pathway - cell viability counter screen (AID 1346829); note: top concentration of the series differs between compounds; nearly all actives have a fitted effect of over 45% in size
Method in brief: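 Tox21 qHTS format: SBE-bla HEK 293T cells treated with DMSO-dissolved compounds for 5 hr; CellTiter-Glo luminescence after 30 min at room temperature.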

[8] = qHTS assay to identify small molecule agonists of the TGF-beta/Smad signaling pathway (AID 1346859; active = well fitted activation curve with a large enough effect in the signal ratio in the repeat runs, not every such curve was filed as active; the % refers to the signal ratio; note: series mostly up to about 77 µM)
Method in brief: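 Stable Smad binding element-beta-lactamase HEK 293T cells; 5 hr compound exposure at 37 C under 5% CO2; 2 hr room-temperature substrate step; fluorescence excited at 405 nm, collected at 460 nm and 530 nm.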

[9] = target: Thyrotropin-releasing hormone receptor (Homo sapiens) (UniProt P34981); test: qHTS assay to identify small molecule antagonists of the thyrotropin-releasing hormone receptor (TRHR) signaling pathway (AID 1346877; active = well fitted inhibition curve with a large enough effect in the repeat runs, not every such curve was filed as active; note: series mostly up to about 51 µM)
Method in brief: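 Following an 18 h incubation at 37 °C and a 2 h calcium dye load, TRHR-HEK293 cells were exposed to compound (5 min, room temperature) and challenged with TRH, 1 nM final.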

[10] = target: Thyrotropin-releasing hormone receptor (Homo sapiens) (UniProt P34981); test: qHTS assay to identify small molecule agonists of the thyrotropin-releasing hormone receptor (TRHR) signaling pathway (AID 1346891; calls by dose curve;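 note: HEK293 cells expressing TRHR with calcium dye readout; series mostly up to about 58 µM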)
Method in brief: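 In 1536-format, 1500 TRHR-Hek293 cells per well grew 18 h, took up calcium dye for 2 h at 37 °C, received compound, and were read kinetically; 15-point titrations, triplicates.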

[11] = Human pregnane X receptor (PXR) small molecule agonists, qHTS cell viability counter screen (AID 1346977); note: nearly all actives have a fitted effect of over 50% in size
Method in brief: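 Readout is CellTiter-Fluor fluorescence from PXR-Luc HepG2 cells. Plated cells rested 5hr, then were treated with compounds for 24hr at 37C and 5% CO2, with reagent present during the last hour.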

[12] = Caspase-3/7 induction in CHO-K1 cells by small molecules, qHTS cell viability counter screen (AID 1346979); note: nearly all actives have a fitted effect of over 35% in size
Method in brief: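 To flag cytotoxic compounds, treated CHO-K1 wild-type cells were given CellTiter-Fluor at 16hr and read fluorescently after 1hr at 37C; the caspase-3/7 luminescence was measured in these same wells.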

[13] = Caspase-3/7 induction in CHO-K1 cells by small molecules, qHTS assay (AID 1346980); note: nearly all actives have a fitted effect of over 15% in size
Method in brief: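 Wild-type CHO-K1 cells exposed to compounds for 17hr at 37 C, 5% CO2. Caspase-3/7 activity then measured by Caspase-Glo 3/7 luminescence after 30min at room temperature.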

[14] = Caspase-3/7 induction in HepG2 cells by small molecules, qHTS cell viability counter screen (AID 1346981); note: series mostly up to about 92 µM; nearly all actives have a fitted effect of over 30% in size
Method in brief: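 Viability determined by CellTiter-Fluor fluorescence in HepG2 wells also used for the luminescent Caspase-Glo 3/7 read. Compounds were present for 16 hr at 37 C, 5% CO2 before reagent addition.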

[15] = target: Nuclear receptor subfamily 1 group I member 2 (Homo sapiens) (UniProt O75469); test: Human pregnane X receptor (PXR) small molecule agonists, qHTS assay (AID 1346982); note: nearly all actives have a fitted effect of over 35% in size; note: potency is the fitted concentration of half-maximal effect
Method in brief: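 Compound-induced hPXR transactivation of a CYP3A4 luciferase reporter was scored in HepG2 PXR-Luc cells over 24 hr at 37 C, 5% CO2, by luminescence.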

[16] = target: Acetylcholinesterase (Homo sapiens) (UniProt P22303); test: Acetylcholinesterase (AChE) small molecule antagonists: colormetric cell-based qHTS assay (AID 1347395; calls by dose curve; note: nearly all actives have a fitted effect of over 30% in size)
Method in brief: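 Neuroblastoma line SH-SY5Y supplied the enzyme; cells were preincubated with compound for 30 min at 37 C and 5% CO2. Acetylthiocholine with DTNB was then added for 90 min at 37 C, and thiocholine was measured by colour.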

[17] = Caspase-3/7 induction in HepG2 cells by small molecules, qHTS assay (AID 1346978); note: nearly all actives have a fitted effect of over 15% in size
Method in brief: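 Wild-type HepG2 cells, 2,000/well, settled 5 hr at 37 C and 5% CO2, then compound-treated for 17 hr; caspase-3/7 activity read by luminescent Caspase-Glo 3/7 after 30 min at room temperature.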

[18] = target: Nuclear receptor subfamily 1 group I member 2 (Rattus norvegicus) (UniProt Q9R1A7); test: Rat pregnane X receptor (rPXR) activation by small molecules, qHTS assay (AID 1346983); conditions: rPXR luciferase reporter cells, One-Glo luminescence, 24 h; max activation: stronger effect = higher value; note: nearly all actives have a fitted effect of over 20% in size
Method in brief: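 Cell-based rPXR activation assay: rPXR cells, 2,000 per well, rested 5hr at 37 C, then exposed to compounds in DMSO for 24 hr at 37 C. Luciferase activity read by One-Glo luminescence after 30 min at room temperature.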

[19] = target: Nuclear receptor subfamily 1 group I member 2 (Homo sapiens) (UniProt O75469); test: CYP3A4 induction through human pregnane X receptor (PXR) by small molecules, qHTS assay (AID 1346984); note: nearly all actives have a fitted effect of over 40% in size
Method in brief: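 Readings come from a luciferase reporter: DPX-2 cells, which are HepG2 cotransfected with PXR and a CYP3A4-promoter construct, were exposed to test compounds for 24 h at 37C before One-Glo detection.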

[20] = target: Nuclear receptor subfamily 1 group I member 2 (Homo sapiens) (UniProt O75469); test: Human pregnane X receptor (PXR) activation by small molecules, qHTS assay (AID 1346985); note: nearly all actives have a fitted effect of over 40% in size
Method in brief: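 DPX-2 cells (HepG2 co-transfected with a PXR response element and a CYP3A4-promoter luciferase construct) were seeded at 2,000 per well, rested 5 hr at 37C, then exposed to DMSO-dissolved compounds for 24 hr. Activation was read as luciferase luminescence.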
% is set by controls: 0 for no effect and ±100 for the full control effect.

Thyrotropin-releasing hormone receptor (Homo sapiens), sequence (P34981 whole entry, looked up): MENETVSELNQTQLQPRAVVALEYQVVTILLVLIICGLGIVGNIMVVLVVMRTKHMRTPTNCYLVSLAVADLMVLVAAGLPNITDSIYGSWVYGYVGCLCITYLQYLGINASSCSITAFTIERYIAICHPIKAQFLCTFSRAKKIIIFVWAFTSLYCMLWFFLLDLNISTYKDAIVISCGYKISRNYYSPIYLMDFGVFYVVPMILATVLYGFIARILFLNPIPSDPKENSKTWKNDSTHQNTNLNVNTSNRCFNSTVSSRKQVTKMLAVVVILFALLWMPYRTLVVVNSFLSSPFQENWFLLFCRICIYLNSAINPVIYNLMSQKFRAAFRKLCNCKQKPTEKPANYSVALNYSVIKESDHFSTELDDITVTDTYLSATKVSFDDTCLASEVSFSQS
Progesterone receptor (Homo sapiens), sequence (P06401 whole entry, looked up): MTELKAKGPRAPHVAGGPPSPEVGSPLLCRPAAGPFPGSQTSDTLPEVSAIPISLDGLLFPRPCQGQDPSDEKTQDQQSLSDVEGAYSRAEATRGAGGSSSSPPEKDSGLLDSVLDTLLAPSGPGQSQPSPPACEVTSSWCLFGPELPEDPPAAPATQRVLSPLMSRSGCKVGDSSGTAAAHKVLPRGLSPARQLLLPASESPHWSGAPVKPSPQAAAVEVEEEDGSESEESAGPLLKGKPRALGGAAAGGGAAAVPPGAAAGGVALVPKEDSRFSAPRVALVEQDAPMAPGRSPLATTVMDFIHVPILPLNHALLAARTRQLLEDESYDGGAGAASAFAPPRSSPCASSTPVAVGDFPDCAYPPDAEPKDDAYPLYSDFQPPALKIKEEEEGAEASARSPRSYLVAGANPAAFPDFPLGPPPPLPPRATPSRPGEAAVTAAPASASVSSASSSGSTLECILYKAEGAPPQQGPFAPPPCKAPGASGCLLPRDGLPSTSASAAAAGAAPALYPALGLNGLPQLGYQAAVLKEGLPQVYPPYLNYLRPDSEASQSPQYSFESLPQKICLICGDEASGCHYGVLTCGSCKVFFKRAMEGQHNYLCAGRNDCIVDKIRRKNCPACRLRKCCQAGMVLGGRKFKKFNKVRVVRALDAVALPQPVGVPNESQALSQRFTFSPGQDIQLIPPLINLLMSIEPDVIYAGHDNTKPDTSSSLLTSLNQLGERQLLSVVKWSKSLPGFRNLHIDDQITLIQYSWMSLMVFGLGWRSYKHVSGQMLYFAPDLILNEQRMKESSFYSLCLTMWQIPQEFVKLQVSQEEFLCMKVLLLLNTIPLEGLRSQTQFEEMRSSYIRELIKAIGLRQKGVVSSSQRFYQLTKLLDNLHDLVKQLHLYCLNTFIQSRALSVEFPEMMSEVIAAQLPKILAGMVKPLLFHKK
Nuclear receptor subfamily 1 group I member 2 (Homo sapiens), sequence (O75469 whole entry, looked up): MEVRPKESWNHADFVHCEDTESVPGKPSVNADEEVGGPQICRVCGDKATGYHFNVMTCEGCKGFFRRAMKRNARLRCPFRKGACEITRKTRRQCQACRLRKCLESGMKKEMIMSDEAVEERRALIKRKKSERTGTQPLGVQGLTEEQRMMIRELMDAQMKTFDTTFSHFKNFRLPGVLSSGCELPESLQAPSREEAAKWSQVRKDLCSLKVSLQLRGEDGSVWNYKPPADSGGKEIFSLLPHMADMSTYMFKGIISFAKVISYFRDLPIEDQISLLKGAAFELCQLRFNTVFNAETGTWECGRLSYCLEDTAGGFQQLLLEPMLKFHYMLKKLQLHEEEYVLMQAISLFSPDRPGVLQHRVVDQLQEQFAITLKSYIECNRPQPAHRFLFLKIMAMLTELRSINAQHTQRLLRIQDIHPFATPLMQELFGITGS
Acetylcholinesterase (Homo sapiens), sequence (P22303 whole entry, looked up): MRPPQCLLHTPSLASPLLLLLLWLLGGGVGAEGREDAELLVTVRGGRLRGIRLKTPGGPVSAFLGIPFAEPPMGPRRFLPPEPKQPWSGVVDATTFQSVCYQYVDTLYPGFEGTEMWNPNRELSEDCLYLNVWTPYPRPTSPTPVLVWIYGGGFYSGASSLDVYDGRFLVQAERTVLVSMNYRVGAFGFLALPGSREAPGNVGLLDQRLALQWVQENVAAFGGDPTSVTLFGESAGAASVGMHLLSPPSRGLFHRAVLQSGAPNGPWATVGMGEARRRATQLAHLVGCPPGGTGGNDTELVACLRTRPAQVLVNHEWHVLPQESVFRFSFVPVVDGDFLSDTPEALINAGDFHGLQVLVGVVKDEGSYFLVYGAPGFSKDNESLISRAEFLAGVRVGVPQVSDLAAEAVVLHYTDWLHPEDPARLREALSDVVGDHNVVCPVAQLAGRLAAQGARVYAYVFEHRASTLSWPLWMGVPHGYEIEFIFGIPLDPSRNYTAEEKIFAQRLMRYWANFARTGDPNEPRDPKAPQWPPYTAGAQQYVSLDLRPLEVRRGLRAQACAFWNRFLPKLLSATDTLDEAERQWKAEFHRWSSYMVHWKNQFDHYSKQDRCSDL
Nuclear receptor subfamily 1 group I member 2 (Rattus norvegicus), sequence (Q9R1A7 whole entry, looked up): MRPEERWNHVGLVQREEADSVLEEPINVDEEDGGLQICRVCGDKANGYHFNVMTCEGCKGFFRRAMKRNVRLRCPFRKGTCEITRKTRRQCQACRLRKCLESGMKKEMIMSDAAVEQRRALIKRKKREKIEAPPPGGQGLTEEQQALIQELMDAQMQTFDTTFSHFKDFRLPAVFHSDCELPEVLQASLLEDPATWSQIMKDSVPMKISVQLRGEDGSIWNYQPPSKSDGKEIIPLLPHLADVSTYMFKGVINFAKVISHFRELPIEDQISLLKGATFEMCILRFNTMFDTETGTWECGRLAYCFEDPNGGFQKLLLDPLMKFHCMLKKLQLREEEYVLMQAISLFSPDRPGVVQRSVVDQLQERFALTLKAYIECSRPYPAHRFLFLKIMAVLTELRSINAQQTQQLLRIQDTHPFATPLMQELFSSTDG

CCCCOP(=O)(O)OCCCC
inactive: Potency [1] | Potency [2] | Potency [3] | Potency [4] | Potency [5] | Potency [6] | outcome [7] | outcome [8] | outcome [9] | outcome [10] | Potency [11] | Potency [12] | Potency [13] | Potency [14] | Potency [15] | Potency [16]

CCCCOC(=O)c1ccccc1N
inactive: Potency [1] | Potency [2] | Potency [3] | Potency [4] | Potency [5] | Potency [6] | outcome [7] | outcome [8] | outcome [9] | outcome [10] | Potency [11] | Potency [17] | Potency [12] | Potency [13] | Potency [14] | Potency [15] | Potency [16]

O=C1CN=C(c2ccccc2)c2cc([N+](=O)[O-])ccc2N1
inactive: Potency [1] | Potency [2] | Potency [3] | Potency [4] | Potency [5] | Potency [6] | outcome [7] | outcome [8] | outcome [9] | outcome [10] | Potency [11] | Potency [17] | Potency [12] | Potency [13] | Potency [14] | max activation [18] -2.6% | Potency [19] | Potency [20]

CC(C)[N+](=O)[O-]
inactive: Potency [1] | Potency [2] | Potency [3] | Potency [4] | Potency [5] | Potency [6] | outcome [7] | outcome [8] | outcome [9] | outcome [10] | Potency [11] | Potency [17] | Potency [12] | Potency [13] | Potency [14] | Potency [15] | Potency [16]

CC(N)=S
inactive: Potency [1] | Potency [2] | Potency [3] | Potency [4] | Potency [5] | Potency [6] | outcome [7] | outcome [8] | outcome [9] | outcome [10] | Potency [11] | Potency [17] | Potency [12] | Potency [13] | Potency [14] | Potency [15] | Potency [16]

COc1cc(OC)nc(NC(=O)NS(=O)(=O)c2ncccc2C(=O)N(C)C)n1
inactive: Potency [1] | Potency [2] | Potency [3] | Potency [4] | Potency [5] | Potency [6] | outcome [7] | outcome [8] | outcome [9] | outcome [10] | Potency [11] | Potency [17] | Potency [12] | Potency [13] | Potency [14] | Potency [15] | Potency [16]

Cc1ncsc1CCCl
inactive: Potency [1] | Potency [2] | Potency [3] | Potency [4] | Potency [5] | Potency [6] | outcome [7] | outcome [8] | outcome [9] | outcome [10] | Potency [17] | Potency [12] | Potency [13] | Potency [14] | Potency [15] | max activation [18] -0.969% | Potency [19] | Potency [20] | Potency [16]

OCCBr
inactive: Potency [1] | Potency [2] | Potency [3] | Potency [4] | Potency [5] | outcome [7] | outcome [8] | outcome [9] | outcome [10] | Potency [11] | Potency [17] | Potency [12] | Potency [13] | Potency [14] | Potency [15]

CN1CCC(N(Cc2ccccc2)c2ccccc2)CC1
inactive: Potency [1] | Potency [2] | Potency [3] | Potency [4] | Potency [5] | Potency [6] | outcome [7] | outcome [8] | outcome [9] | outcome [10] | Potency [17] | Potency [12] | Potency [13] | Potency [14] | Potency [15] | Potency [16]

COc1cc(OC)nc(NC(=O)NS(=O)(=O)c2ncccc2OCC(F)(F)F)n1
inactive: Potency [1] | Potency [2] | Potency [3] | Potency [4] | Potency [5] | Potency [6] | outcome [7] | outcome [8] | Potency [11] | Potency [12] | Potency [13] | Potency [14] | Potency [15]

O=NN1CCCCC1
inactive: Potency [1] | Potency [2] | Potency [3] | Potency [4] | Potency [5] | Potency [6] | outcome [7] | outcome [8] | outcome [9] | outcome [10] | Potency [12] | Potency [13] | Potency [14] | Potency [15] | Potency [16]

CCOP(=O)(N=C1SCCS1)OCC
inactive: Potency [1] | Potency [2] | Potency [3] | Potency [4] | Potency [5] | Potency [6] | outcome [7] | outcome [8] | outcome [9] | outcome [10] | Potency [17] | Potency [12] | Potency [13] | Potency [14] | Potency [15]

CCCCc1c(C)nc(NCC)[nH]c1=O
inactive: Potency [1] | Potency [2] | Potency [3] | Potency [4] | Potency [5] | Potency [6] | outcome [7] | outcome [8] | outcome [9] | outcome [10] | Potency [17] | Potency [12] | Potency [13] | Potency [14]

C=C(C)CN(CC)c1c([N+](=O)[O-])cc(C(F)(F)F)cc1[N+](=O)[O-]
inactive: Potency [1] | Potency [2] | Potency [3] | Potency [4] | Potency [5] | outcome [7] | outcome [8] | outcome [9] | outcome [10] | Potency [11] | Potency [17] | Potency [12] | Potency [13] | Potency [14]
active: Potency [15] 27.3 µM

ClCC(Cl)(Cl)Cl
inactive: Potency [1] | Potency [2] | Potency [3] | Potency [4] | Potency [5] | Potency [6] | outcome [7] | Potency [11] | Potency [17] | Potency [12] | Potency [13] | Potency [14] | Potency [15] | Potency [16]

O=CNC(N1CCN(C(NC=O)C(Cl)(Cl)Cl)CC1)C(Cl)(Cl)Cl (stereo not given)
inactive: Potency [1] | Potency [2] | Potency [3] | Potency [4] | Potency [5] | Potency [6] | outcome [7] | outcome [8] | outcome [9] | outcome [10] | Potency [17] | Potency [12] | Potency [13] | Potency [14] | Potency [16]
active: Potency [15] 27.3 µM

CCOP(=O)(OCC)OP(=O)(OCC)OCC
inactive: Potency [1] | Potency [2] | Potency [3] | Potency [4] | Potency [5] | Potency [6] | outcome [7] | outcome [8] | outcome [9] | outcome [10] | Potency [17] | Potency [12] | Potency [13] | Potency [14] | Potency [15] | Potency [16]
